Test [1] concerns the target Aldehyde dehydrogenase, mitochondrial (Homo sapiens) (UniProt P05091). Briefly: qHTS for Inhibitors of the Aldehyde Dehydrogenase Family (ALDH2) Primary screen (AID 2061308). Further: nearly all actives have a fitted effect of over 55% in size.
For test [2], the target named is Retinaldehyde dehydrogenase 3 (Homo sapiens) (UniProt P47895). Put plainly: qHTS for Inhibitors of the Aldehyde Dehydrogenase Family (ALDH1A3) Primary screen (AID 2061315). In general terms: In qHTS, concentration-response curves come from the screen itself.

Molecules are shown by their SMILES. Results filed as inconclusive are left out. Entries that show only a call come without a potency. Activity calls are given as the source filed them. The call rests on the fitted dose curve; in most records, active means well fitted curve in the direction sought with a large enough effect; inconclusive means small, poorly fitted or top-dose-only effect, or another doubt; inactive means no such curve, though single readings can be large; an effect the other way counts as inactive or inconclusive.

On to `N#Cc1c(-c2ccc(OCCOCCOCCNC(=O)CCCC[C@@H]3SC[C@@H]4NC(=O)N[C@@H]43)cc2)no[n+]1[O-]`, for which the Potency entry in test [1] and in test [2] was “inactive” each time.
In the case of `O=C(NCCc1nc2ccccc2n1CCOc1ccccc1F)C1CCCCC1`, the Potency result in test [1] and in test [2] was “inactive” throughout.
On to `COc1cccc(CNc2ccc(S(=O)(=O)Nc3ncccn3)cc2)c1O`, for which the Potency result in test [1] and in test [2] was “inactive” each time.
For `COC(=O)c1c(NC(=O)COC(=O)c2ccc(Cl)cc2[N+](=O)[O-])sc2c1CCCCC2`, the Potency entry in test [1] and in test [2] was “inactive” in each case.
With `Cc1noc(C)c1-c1ccc2ncnc(NCc3cccc(F)c3)c2c1`, the Potency result in test [1] and in test [2] was “inactive” throughout.
For `Cc1cc(C)nc(NC(=S)N2CCN(c3ncccc3C(F)(F)F)CC2)c1`, the Potency result in test [1] and in test [2] was “inactive” in each case.
With `Cc1cc(C)nc(NC(=S)N2CCN(c3ccc4cnccc4c3)CC2)c1`, the Potency result in test [1] and in test [2] was “inactive” throughout.
As for `CCCC1CCN(C(=O)CC(c2ccc3c(c2)OCO3)c2c(O)cc(OC)cc2OC)C1` (stereo not drawn), the Potency result in test [1] and in test [2] was “inactive” each time.
As for `Cc1cc2c(s1)c1cnn(Cc3c(F)ccc(C)c3F)c(=O)c1n2C`, the Potency entry in test [1] and in test [2] was “inactive” each time.
With `O=C(c1cc2sccc2n1Cc1ccccc1)N(CCc1ccc(O)c(O)c1)Cc1ccccc1`, the Potency result in test [1] and in test [2] was “inactive” in each case.
For the molecule `COc1cccc(C2c3c(ncn(-c4ccc(Br)cc4)c3=N)Oc3ccc4ccccc4c32)c1` (stereo not drawn), the Potency entry in test [1] and in test [2] was “inactive” each time.
With `CCCCNc1nc(C)nc2c1nc(-c1ccccc1)n2CC1CCCN1CC` (stereo not drawn), the Potency result in test [1] and in test [2] was “inactive” in each case.
Consider `CC(C)[C@@H](C)/C=C/[C@@H](C)[C@H]1CC[C@H]2C3=CC=C4C[C@@H](O)CC[C@]4(C)C3=CC[C@]12C`, for which the Potency entry in test [1] and in test [2] was “inactive” in each case.
Consider `c1ccc(CNc2nc(-c3cccs3)nc3ccccc23)cc1`, for which the Potency entry in test [1] and in test [2] was “inactive” throughout.

The values are drawn from PubChem BioAssay (NCATS).
